Measurements: PubChem BioAssay AID651558 (National Center for Advancing Translational Sciences (NCATS), 2012)
Several values for one entry are separate records, joined by “and”; a condition that tells them apart may be missing. Identical values can stand only once. Screen size: about 1,200 compounds; about 480 (40%) were called active. Inconclusive results (about 29%) are left out. The call rests on the fitted dose curve; in most records, active means well fitted inhibition curve with a large enough effect; inconclusive means small, poorly fitted or top-dose-only effect; inactive means no such curve, though single readings can be large or run the other way. Some of the results follow.

Test: qHTS Assay to Find Inhibitors of Chronic Active B-Cell Receptor Signaling: Hit Validation in Primary Screen; further: nearly all actives have a fitted effect of over 75% in size
Conditions: ABC-DLBCL IkB-luc/CBR ratio luminescence, 4 h; series mostly up to 46.1 µM
Method in brief: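 TMD8 ABC-DLBCL cells carrying doxycycline-inducible IkBa-green luciferase fusion and free red luciferase, 0.5% FBS, dosed 46 uM–3 nM with doxycycline for 4 h at 37C. Green/red luminescence ratio normalized to basal and 10 uM MG-132.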
Potency means the concentration at half of the fitted maximal effect.

Row | Structure (SMILES) | Potency
1 | O=C(Oc1c(CN2CCOCC2)cc(Cl)c2cccnc12)c1ccc(F)cc1 | inactive
2 | Cc1ccccc1NCC(=O)c1ccc(Br)cc1 | inactive
3 | COc1ccc(CC(=O)OCC(=O)c2c[nH]c3ccccc23)cc1 | inactive
4 | Cc1ccsc1/C=C/C1=NCCCN1C | inactive
5 | Cc1ccnc(NC(=O)c2cccc(S(=O)(=O)Nc3ccc(C)cc3C)c2)c1 | inactive
6 | CC1=Nc2cc(C(=O)NC3CCCC3)ccc2Sc2ccc(Cl)cc21 | 2.59 µM (active)
7 | CCCC1=Nc2cc(C(=O)NCCCOCC)ccc2Sc2ccccc21 | 1.03 µM (active)
8 | S=C(Nc1ccccc1)Nc1nccs1 | inactive
9 | CCC1=Nc2cc(C(=O)NCc3cccnc3)ccc2Sc2ccc(C)cc21 | 18.4 µM (active)
10 | COc1cc(-c2c(-c3cc(OC)c(OC)c(OC)c3)noc2C)ccc1F | 1.3 µM (active)
11 | O=c1cc(-c2cccc(F)c2)[nH]c2ccccc12 | 3.66 µM (active)
12 | COc1cc(C2C(C#N)=C(N)Oc3cc4c(cc32)OCO4)cc(OC)c1OC (centres undefined) | 0.461 µM (active)
13 | CCOC(=O)Cc1csc(NC(=S)NC(=O)c2ccccc2)n1 | inactive
14 | COc1ccc(C(=O)N/N=C/c2ccccc2OC(=O)c2ccccc2)cc1 | 0.651 µM (active)
15 | COc1ccc(C2=Nn3c(nnc3-c3ccc(OC)cc3)SC2)cc1 | 14.6 µM (active)
16 | O=C(c1cc([N+](=O)[O-])ccc1N1CCOCC1)N1CCN(c2ccccc2)CC1 | 3.26 µM (active)
17 | CC(/C=N/NC(=O)c1cc(-c2ccc(Cl)cc2)nc2ccccc12)=C\c1ccco1 | 2.91 µM (active)
18 | COc1ccc(-c2c/c(=N\c3nc(-c4ccccc4)c(C)s3)c3ccccc3o2)cc1O | 8.2 µM (active)
19 | CCN(CC)S(=O)(=O)c1ccc(C(=O)NCCSc2c[nH]c3ccccc23)cc1 | inactive
20 | CCOC(=O)C1(C)C(C(=O)OC)=C(c2ccc(OC)cc2)c2ccccc2N1C(=O)OC (centres undefined) | inactive
21 | Cc1cccc(OCCCN2C(=O)C(=O)c3cc(C)ccc32)c1 | inactive
22 | CNC(=O)[C@H]1O[C@@H](n2cnc3c(NCc4cccc(I)c4)ncnc32)[C@H](O)[C@@H]1O | 1.64 µM (active)
23 | O=C(N/N=C/c1ccc(Cl)cc1)c1n[nH]c2c1CCCC2 | 2.06 µM (active)
24 | COc1ccc(C2CC(c3c(O)cc(C)oc3=O)=NCCS2)c(OC)c1 (centres undefined) | 1.16 µM (active)
25 | CC(=O)c1ccsc1-c1c(C)cc2oc(=O)cc(-c3ccccc3)c2c1C | inactive
26 | NC(=S)N/N=C\c1ccc(-c2cccc(Cl)c2Cl)o1 | inactive

Row | Structure (SMILES) | Potency
27 | NC(=O)NC[C@@H]1CC[C@@H](Cc2ccc(-c3ccccc3)cc2)O1 | inactive
28 | CNC(=O)[C@H]1O[C@@H](n2cnc3c(NCc4cccc(I)c4)nc(Cl)nc32)[C@H](O)[C@@H]1O | 2.31 µM (active)
29 | COc1ccc(NS(=O)(=O)c2cc(NC(=O)CNC(=O)c3cccc(OC)c3)ccc2C)cc1 | inactive
30 | O=c1cc(-c2ccccc2)[nH]c2ccc(F)cc12 | 10.3 µM (active)
31 | CCOCCOC(=O)c1[nH]c2c(c1C)C(=O)CC(c1cccs1)C2 (centres undefined) | 2.59 µM (active)
32 | C/C(=N\N1C(=O)c2ccccc2NC1c1ccco1)c1ccccc1O (centres undefined) | inactive
33 | COc1c(Cl)cc(C(=O)NN)cc1Cl | inactive
34 | C[C@]12CC[C@H]3C(=CCc4cc(O)ccc43)[C@@H]1CCC2=O | inactive
35 | CCOCCCNC(=O)c1ccc2c(c1)N=C(CC)c1cc(Br)ccc1S2 | 0.259 µM (active)
36 | CC(=O)c1ccc2c(c1)CC(C)C(=O)N2C (centres undefined) | inactive
37 | COc1ccc(C)cc1NS(=O)(=O)c1ccc(-c2cnc(C3CC3)o2)cc1 | 0.92 µM (active)
38 | CCOc1ccc(N(CC(=O)Nc2ccccc2OCC)S(=O)(=O)c2c(C)noc2C)cc1 | 2.91 µM (active)
39 | Cc1ccc(/C(C#N)=C\c2ccc(N3CCOCC3)o2)cc1 | inactive
40 | COc1cc(Nc2c3c(nc4ccccc24)CCC3)cc(OC)c1OC | 18.4 µM (active)
41 | CCO[C@H]1OC(C(=O)NCc2nc3ccccc3[nH]2)=C[C@@H](C2CC2)[C@@H]1CCCO | 18.4 µM (active)
42 | CC1=Nc2cc(C(=O)NCCCOC(C)C)ccc2Sc2ccc(C)cc21 | 7.31 µM (active)
43 | Cc1ccc(/C=[N+](\[O-])c2ccc(N(C)C)cc2)c2nsnc12 | inactive
44 | Cc1noc(C)c1COc1cccc(C(=O)OCC(=O)N2CC(=O)Nc3ccccc32)c1 | 20.6 µM (active)
45 | NC(=S)N/N=C/c1ncc(C(F)(F)F)cc1Cl | inactive
46 | N#Cc1c(NC(=O)/C=C/c2ccco2)sc2c1CCCC2 | 1.3 µM (active)
47 | COc1cc(C(=O)NNC(=O)C2CC=CCC2C(=O)O)cc(OC)c1OC (centres undefined) | inactive
48 | C[C@H](Cc1ccccc1)Nc1ncnc2c1ncn2[C@@H]1O[C@H](CO)[C@@H](O)[C@H]1O | 0.184 µM (active)
49 | C/C(=N\NC(=O)c1ccc(F)cc1)c1ccccn1 | inactive
50 | Cc1ccc2nc(SCC(=O)Nc3cc(C(F)(F)F)ccc3N3CCOCC3)[nH]c2c1 | 2.06 µM (active)
51 | CCOc1cc(Br)c(C=O)cc1OCC | 6.51 µM (active)
52 | CCOC(=O)C1CCN(S(=O)(=O)c2c(Cl)ccc3nonc23)CC1 | 5.8 µM (active)

Row | Structure (SMILES) | Potency
53 | COc1ccc(NC(=S)N/N=C/c2ccc(F)cc2)cc1OC | inactive
54 | CCCNc1ccc(C(=O)OCC)cc1[N+](=O)[O-] | inactive
55 | CCOc1ccccc1CNS(=O)(=O)c1ccc(-c2cnc(C3CC3)o2)cc1 | 7.31 µM (active)
56 | COC(=O)C1C(O)=C(C=Nc2ccccc2)C(=O)CC1(C)C (centres undefined) | 16.4 µM (active)
57 | COc1cc(C(=O)NC2CCN(Cc3nnnn3Cc3ccc(F)cc3)CC2)cc(OC)c1OC | inactive
58 | CCc1cc2c(SCC(=O)NC3CC3)ncnc2s1 | inactive
59 | COc1ccc(-c2cnc3c(c2)CCC3(C#N)C#N)cc1 | 3.66 µM (active)
60 | Cc1[nH]n(C(N)=S)c(=O)c1N=Nc1ccc2ccccc2c1 | inactive
61 | CCOc1ccc(S(=O)(=O)Nc2ccc3oc(C)c(C(=O)OCCOC)c3c2)cc1 | 8.2 µM (active)
62 | N#CC(C#N)=C(N)CSc1cccc[n+]1[O-] | inactive
63 | Cc1ccc(S(=O)(=O)Cc2ccc(C(=O)N3CCN(c4cccc(C)c4C)CC3)o2)cc1 | 5.17 µM (active) and 20.6 µM (active)
64 | Cc1ccc(-c2oc3ncnc(N)c3c2-c2ccc(C)cc2)cc1 | inactive
65 | COc1ccc(N(C(=O)c2ccccc2C)S(=O)(=O)c2cccs2)cc1 | 5.17 µM (active)
66 | O=c1cnnc(N/N=C/C2CC=CCC2)[nH]1 (centres undefined) | inactive
67 | O=C1OCC2=C1C(c1ccc(F)cc1)c1cc3c(cc1N2)OCO3 (centres undefined) | 0.116 µM (active)
68 | CCCc1nc([N+](=O)[O-])c(S(=O)(=O)c2ccccc2)n1CC(C)C | 16.4 µM (active)
69 | CCOC(=O)c1c(C)[nH]c(C(=O)N/N=C/c2ccc(Br)cc2)c1C | 0.92 µM (active)
70 | O=C(NCC(=O)N1CCCC(C(F)(F)F)C1)c1ccc(Oc2ccccc2)cc1 (centres undefined) | inactive
71 | NC(=S)N/N=C/c1ccccc1OC(=O)/C=C/c1ccccc1 | inactive
72 | COc1ccccc1-c1nnc(Nc2nc3c(OC)cccc3s2)o1 | 0.366 µM (active)
73 | CCC1=Nc2cc(C(=O)NCc3ccco3)ccc2Sc2ccccc21 | 20.6 µM (active)
74 | CCCC1=Nc2cc(C(=O)NC3CCCCC3)ccc2Sc2ccc(C)cc21 | 0.259 µM (active)
75 | COc1cccc(Nc2sc(C(=O)c3ccc(Cl)cc3)c(N)c2C(=O)NCc2ccc(C)cc2)c1 | 1.3 µM (active)
76 | Cc1ccc2nc(NC(=O)c3ccccn3)sc2c1 | 1.16 µM (active)
77 | Cc1ccc(N=Nc2c(C)[nH]n(C(N)=S)c2=O)cc1 | inactive
78 | C=CCn1c(SC2CCOC2=O)nc2sc(C)c(C)c2c1=O (centres undefined) | inactive

Row | Structure (SMILES) | Potency
79 | CCc1ccc(/C=N/NC(=O)c2cc(-c3ccncc3)nc3ccccc23)s1 | 8.2 µM (active)
80 | CCOc1cc(C(=O)N/N=C/C2CC=CCC2)cc(OCC)c1OCC (centres undefined) | inactive
81 | O=C(Nc1nnc(SCc2ccc(F)cc2)s1)c1ccccn1 | inactive
82 | COc1cccc(N2CCN(C(=O)c3ccc(CS(=O)c4ccc(C)cc4)o3)CC2)c1 (centres undefined) | 6.51 µM (active)
83 | CC(C)N1C(=O)/C(=C/c2nc3ccccc3c(=O)n2-c2ccccc2)c2ccccc21 | 18.4 µM (active)
84 | COc1ccccc1-c1nnc2sc(-c3ccc(N(C)C)cc3)nn12 | 1.16 µM (active)
85 | CC(C)n1c(SCC(=O)Nc2ccccc2)nc2c1c(=O)n(C)c(=O)n2C | 18.4 µM (active)
86 | CCOc1ccccc1C(=O)N1CCN(c2cccc(Cl)c2)CC1 | 0.517 µM (active)
87 | CCOc1ccc(NC(=O)c2cc(OC)nc3ccccc23)cc1 | 5.17 µM (active)
88 | CC1=NN(C(N)=S)C(=O)C1N=Nc1ccccc1 (centres undefined) | inactive
89 | CCOc1ccc(NC(=S)N(CCc2c(C)[nH]c3ccccc23)Cc2cccnc2)cc1 | inactive
90 | COc1ccc2nc(NC(=S)NC(=O)c3ccco3)sc2c1 | inactive
91 | O=C(N/N=C/C(Br)=C\c1ccccc1)c1ccc2nc[nH]c2c1 | inactive
92 | COC(=O)c1ccc(C)c(NS(=O)(=O)c2ccc(OC)cc2)c1 | 1.84 µM (active)
93 | C/C(=N\NC(=S)NCCc1ccccc1)c1cccc(Br)c1 | inactive
94 | COC(=O)Nc1nc2ccc(Sc3ccccc3)cc2[nH]1 | inactive
95 | Cc1ccc(Sc2c(CO)c(-c3ccccc3)nn2C)cc1 | 5.17 µM (active)
96 | CC(=NNC(=O)c1cc(C)nc2ccccc12)c1ccc(N2CCOCC2)cc1 | inactive
97 | COc1cc(C(=O)N/N=C/c2ccsc2C)cc(OC)c1OC | 2.31 µM (active)
98 | CN(C)NC(=S)NC(=O)C12CC3CC(CC(C3)C1)C2 | inactive
99 | CCOc1ccc(S(=O)(=O)NCc2ccccn2)cc1NC(=O)c1ccccc1F | 8.2 µM (active)
100 | OCC1OC(n2cnc3c(NC4CCCCC4)ncnc32)C(O)C1O (centres undefined) | 1.46 µM (active)
101 | C=CCn1c(SCc2c(C)noc2C)nc2ccccc2c1=O | 14.6 µM (active)
102 | O=C(Cc1cccs1)N/N=C/C=C/c1ccco1 | inactive
103 | Cc1ccc(C(=O)Oc2ccc(Cl)c3cccnc23)cc1[N+](=O)[O-] | inactive
104 | O=C(COc1ccccc1-c1ccccc1)N/N=C/c1cccc2ccccc12 | 2.06 µM (active)
